TDP1 cell CPT = qHTS for Inhibitors of human tyrosyl-DNA phosphodiesterase 1 (TDP1): qHTS in cells in presence of CPT. chicken DT40 Tdp1-/-;hTDP1 cells + 20 nM CPT, ATP luminescence, 48 h. Potency, µM (highest dose often 46.2 µM), inactives show at the highest dose activity change, negative = growth inhibition, hits mostly inhibitors. 420,000 compounds, 12% hits. AID 686979, 2013; note: potency is the fitted concentration of half-maximal effect; nearly all actives have a fitted effect of over 55% in size
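Chicken DT40 Tdp1-/- cells stably complemented with human TDP1 were seeded at 400 cells/well in medium containing 20 nM camptothecin, exposed to pin-transferred compounds, and grown at 37 °C for at least 48 hr. Viability was read as ATP luminescence.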
LDHA block = qHTS assay for inhibitors of human lactate dehydrogenase | activity change, % (values are at about 110 or 230 µM) | 480,000 compounds, 0.15% hits | purified LDHA, NADH/diaphorase-resazurin fluorescence; hits give low values; in the data active = activity change below about -30%; inconclusive = mostly about -25% to -30%;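 note: plate controls were DMSO wells for no effect and wells without enzyme for full effect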
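Human LDH5 (2 nM) was incubated with 0.06 mM NADH and 0.2 mM pyruvate for 5 min at room temperature in Tris pH 7.4. Remaining NADH was coupled through diaphorase/resazurin, and resorufin fluorescence was read at 0 and 20 min.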
IL-1B inflam inh = qHTS for Inhibitors of Inflammasome Signaling: IL-1-beta AlphaLISA Primary Screen. THP-1 LPS/ATP IL-1B secretion, AlphaLISA, 16 h; hits give low values. activity change, % at 57.5 µM. 360,000 compounds, 4.7% hits; in the data active = activity change below about -50%; inconclusive = mostly about -30% to -49%
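THP-1 cells pretreated 1 hr with compounds (up to 57.5 uM final), then stimulated with LPS (250 ng/mL final) plus ATP (1.25 mM final); secreted IL-1B measured by AlphaLISA after 16 hr, decreased signal indicating inhibition.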
TDP1 cell noCPT = qHTS for Inhibitors of human tyrosyl-DNA phosphodiesterase 1 (TDP1): qHTS in cells in absence of CPT; 420,000 compounds, 15% hits; DT40 Tdp1-/- hTDP1 cells, no CPT, ATP luminescence, 48 h; Potency, µM (series often up to 46.2 µM), without a hit: at the highest dose activity change, negative = growth inhibition, usual class: inhibitors; note: potency is the fitted concentration of half-maximal effect; nearly all actives have a fitted effect of over 55% in size
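Camptothecin absent (DMSO only). Human TDP1-complemented DT40 knockout cells, 400 cells/well, 37 °C for minimum 48 hr; ATP measured via CellTiter-Glo, 30 min dark incubation, luminescence.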
RORgamma inh = qHTS for inhibitors of ROR gamma transcriptional activity. Drosophila S2 Gal4-RORgamma UAS-luciferase reporter, 20 h. Potency, µM (series often up to 53.6 µM), for the others: at the top dose activity change, negative = inhibition, most hits filed as inhibitors. 310,000 compounds, 5.4% hits. AID 2551, 2010; note: potency is the fitted concentration of half-maximal effect; nearly all actives have a fitted effect of over 60% in size
Target sequence (P51450 whole entry, looked up, the tested form may be a part): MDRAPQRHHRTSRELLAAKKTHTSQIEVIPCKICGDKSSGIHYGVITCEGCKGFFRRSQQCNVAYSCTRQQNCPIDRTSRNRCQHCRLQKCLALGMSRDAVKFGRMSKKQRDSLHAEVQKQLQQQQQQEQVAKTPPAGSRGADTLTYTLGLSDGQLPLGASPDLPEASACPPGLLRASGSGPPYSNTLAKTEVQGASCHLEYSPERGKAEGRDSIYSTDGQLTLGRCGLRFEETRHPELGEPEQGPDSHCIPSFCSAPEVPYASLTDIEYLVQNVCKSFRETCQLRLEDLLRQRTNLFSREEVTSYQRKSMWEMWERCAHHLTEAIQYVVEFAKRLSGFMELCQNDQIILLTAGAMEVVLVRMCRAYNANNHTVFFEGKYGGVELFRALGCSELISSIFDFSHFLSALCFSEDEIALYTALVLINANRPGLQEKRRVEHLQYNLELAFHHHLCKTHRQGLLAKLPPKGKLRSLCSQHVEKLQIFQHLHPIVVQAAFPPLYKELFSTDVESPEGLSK
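Schneider cells (Drosophila), stable Gal4 DBD–ROR gamma + UAS-luc; 1 hr cmpd preincubation; Cu2+ induction 700 uM final; 20 hr ambient; luminescence.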
Gal4-VP16 FLuc = VP16 counterscreen qHTS for inhibitors of ROR gamma transcriptional activity | Drosophila S2 Gal4-VP16 UAS-luciferase, luminescence, 20 h | Potency, µM (titrated, usually from 53.6 µM), without a hit: top-dose activity, negative = inhibition, most hits filed as inhibitors | 310,000 compounds, 3.5% hits;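 note: Gal4-VP16 expression switched on by copper sulfate through the metallothionein promoter; potency is the fitted concentration of half-maximal effect; nearly all actives have a fitted effect of over 50% in size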
Starred values were filed as active, the others as inactive; ? = inconclusive; nt = not tested or not shown; [ ] = another dose, or the depositor's remark. Shown are actives, neighbours in structure and some others; about 18% of the full set was active somewhere. Unless noted, calls come from the whole dose curve; as a rule, active = well fitted curve in the direction sought with a large enough effect; inconclusive = small, poorly fitted or top-dose-only effect, or another doubt; inactive = no such curve, though single readings can be large; an effect the other way counts as inactive or inconclusive. Unless noted, % is set by controls: 0 for no effect and ±100 for the full control effect.

SMILES	TDP1 cell CPT	LDHA block	IL-1B inflam inh	TDP1 cell noCPT	RORgamma inh	Gal4-VP16 FLuc
CCOc1cccc(CNCCCSc2nnnn2C)c1	0%	-11	nt	-8%	nt	nt
COc1ccc(Br)c2c1/C(=N/OC(=O)c1cccc3ccccc13)CC2	nt	3	nt	nt	nt	nt
CC(C)C(NC(=O)OC(C)(C)C)C(=O)NC(CCC(=O)OCc1ccccc1)C(N)=O (configuration not stated)	-6%	-10	21	1%	26%	0%
Cc1nc2c(-c3ccc(F)cc3)cnn2c(N)c1-c1ccc(F)cc1	21µM*	-4	-67*	4.6µM*	-26%	-14%
Cc1ccc2ccc(C(Nc3ccccc3)c3ccc(Cl)cc3)c(O)c2n1 (configuration not stated)	4.1µM*	-1	65	3.3µM*	nt	nt
CC1=C(C(=O)OC2CCCC2)C(c2coc3ccc(C)cc3c2=O)C2=C(CCCC2=O)N1 (configuration not stated)	?	-4	-16	21µM*	-4%	-9%
NC(=O)c1nn(-c2ccccc2)nc1NC(=O)CSc1nnnn1-c1ccc(Cl)cc1	?	-13	-13	16µM*	42%	-2%
CC1CN(Cc2cn(C)nc2-c2ccc(Oc3ccccc3)cc2)CCN1C (configuration not stated)	?	-5	-64*	?	-2%	-20%
CCCn1c(=O)c(C(=O)NCc2ccc(OC)c(OC)c2)c(O)c2ccccc21	-26%	0	6	?	-7%	-14%
Cc1ccc(OCCn2cc(/C=C(\C#N)C(=O)NCC3CCCO3)c3ccccc32)cc1C (configuration not stated)	13µM*	-3	-6	7.3µM*	41%	-9%
CC(C)(C)c1ccc(C(=O)NC(Cc2c[nH]c3ccccc23)C(=O)OCC(=O)c2ccccc2)cc1 (configuration not stated)	-27%	-2	nt	-20%	nt	nt
O=C(Nc1ccc(F)cc1)C1CCCN(S(=O)(=O)c2ccc(N3CCCC3=O)cc2)C1 (configuration not stated)	nt	3	nt	nt	nt	nt
CN(c1ccccc1)S(=O)(=O)c1cccc(NC(=O)CN2CCCc3ccccc32)c1	?	-7	-28	18µM*	?	?
CN(C)CCNc1oc(-c2ccc(S(=O)(=O)N3CCCCCC3)cc2)nc1C#N	nt	4	nt	nt	nt	nt
Cc1ccc(OCCCCN2CCCC(C)C2)c([N+](=O)[O-])c1 (configuration not stated)	18µM*	-13	-5	23µM*	11%	9%
COc1nnc(-c2ccc(N3CCCCC3)c(NC(=O)c3ccccc3Cl)c2)c2ccccc12	6.5µM*	-4	nt	6.5µM*	nt	nt
O=C(Oc1c2c3c(noc3c3ccccc13)C(Oc1ccc(F)cc1)=CC2=O)c1ccc(F)cc1	nt	21	nt	nt	nt	nt
Cc1cccc(N2C(=O)CCC2=O)c1	-4%	-5	-9	-16%	-9%	-4%
NC(=O)c1ccc(-n2nnnc2SCC(=O)Nc2ccccc2-c2ccccc2)cc1	?	-2	-1	16µM*	?	1%
O=C(NCCn1cc(SCc2ccccc2F)c2ccccc21)c1cccs1	?	0	nt	21µM*	nt	nt
COc1cc(OC)c(Nc2nc3ccccc3nc2NS(=O)(=O)c2ccccc2)cc1Cl	nt	0	nt	nt	nt	nt
COc1ccc(-n2nnnc2SCC(=O)N2CCOCC2)cc1	-19%	-8	-5	-19%	32%	-7%
O=C(OCc1ncc(-c2ccc(Cl)cc2)o1)c1ccc(F)cc1	nt	2	nt	nt	nt	nt
COc1ccc2nc(C)cc(Nc3ccc(C)cc3)c2c1	5.8µM*	-2	?	?	8%	0%
CCCc1nc(SCC(=O)N2CCC(Cc3ccccc3)CC2)c2c(=O)n(C)c(=O)n(C)c2n1	21µM*	1	16	16µM*	?	-21%
SMILES	TDP1 cell CPT	LDHA block	IL-1B inflam inh	TDP1 cell noCPT	RORgamma inh	Gal4-VP16 FLuc
COc1ccc(OCc2nnc(SCC(=O)N3CCc4ccccc4C3)n2C)cc1	nt	7	nt	nt	nt	nt
COC(=O)c1cc2n(n1)CCN(Cc1ccc(OC)cc1)C2=O	-13%	0	30	-32%	13%	0%
COCCN(Cc1cc2cc3c(cc2nc1Cl)OCO3)C(=O)Nc1ccc(F)cc1	16µM*	-8	-71*	11µM*	?	1%[0.365 µM]
N#C/C(=C\c1ccc(O)c(O)c1)C(=O)NCCCCc1ccccc1	6.7µM*	nt	nt	8.4µM*	?	32µM*
Cc1ccc(NC(=O)N2CCCc3ccccc32)cc1	3%	-6	1	-15%	31%	5%
Cc1cc(C(=O)OC(C)C(=O)Nc2ccc(Cl)cc2Cl)c(C)o1 (configuration not stated)	nt	3	nt	nt	nt	nt
CCCCCc1ccc(-c2ccc(-c3ccc(C#N)cc3)nc2)cc1	nt	-7	nt	nt	nt	nt
CCOC(=O)C1=C(c2ccccc2)OC(N)=C(C#N)C1C1CCCCC1 (configuration not stated)	?	10	13	?	-12%	-3%
CC(C)CCn1c(=O)c2ccccc2n2c(CCl)nnc12	?	-3	nt	23µM*	?	-7%
O=C(Nc1nc(-c2ccc(Br)cc2)cs1)c1cccnc1	-2%	-5	-16	6%	-7%	3%
Oc1ccccc1C(=S)N1CCN(c2cccc(Cl)c2)CC1	23µM*	1	-97*	?	-37%	4%
Cc1cc(C)c2cccc(NC(=S)NC(=O)c3ccccc3)c2n1	16µM*	0	22	13µM*	?	3.2µM*
CCCn1nnc(NC(=O)C(C)C)n1	2%	-4	-3	-3%	12%	-2%
O=C(Nc1cc(I)ccc1C(F)(F)F)c1cc(Cl)ccc1Cl	nt	5	nt	nt	nt	nt
CCCn1nc(C)cc1-c1nn2c(-c3cc(F)ccc3F)nnc2s1	nt	-7	nt	nt	nt	nt
Cc1cccn2c(Nc3ccccc3)c(-c3ccc(N4CCOCC4)cc3)nc12	?	2	nt	5.8µM*	nt	nt
Cn1ccnc1C(NC(=O)COc1ccccc1-c1ccccc1)c1ccc(F)cc1 (configuration not stated)	nt	7	nt	nt	nt	nt
CC(C)(C)NC(=O)NC(=O)COC(=O)COc1ccc(Cl)cc1Cl	18µM*	-2	8	?	0%	3%
CCC(C)c1ccc(NC(=S)NCCn2cc(Br)cn2)cc1 (configuration not stated)	21µM*	2	-52*	15µM*	2.2µM*	11µM*
COc1ccc(C=NNC(=O)NN=Cc2ccc(OC)c(OC)c2)cc1OC	?	-19	?	21µM*	nt	nt
COc1ccc(C2CC(c3cccs3)=NN2C(=O)CCl)cc1OC (configuration not stated)	2.6µM*	-1	-103*	3.3µM*	?	?
